Data on 22 compounds can be found in the supplement of paper PMC12340641.

In experiment [1] the target is IKZF1 (dCK*-IKZF1 fusion in HEK293FT) (UniProt Q13422). As to the kind of experiment: inhibition of IKZF1 HTRF signal (DMSO = 0%, pomalidomide 10 uM = 100%); higher = lower IKZF1 protein level. As to conditions: compound concentration: 5 uM, overnight (~20 h). An outline of the steps: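 Compound was tested at 5 μM in single wells on HEK293FT cells (2000/well, 384-well) stably carrying an IKZF1 fusion, overnight at 37 °C. Total IKZF1 was measured in lysates with a commercial HTRF antibody kit as the background-subtracted 665/620 nm time-resolved FRET ratio. The reported figure is percent inhibition of IKZF1 signal, scaled per plate between vehicle and a reference degrader. The vehicle anchor was 0% and the degrader anchor 100%.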
Chain of IKZF1 (dCK*-IKZF1 fusion in HEK293FT) (Q13422 whole entry, looked up, the tested form may be a part): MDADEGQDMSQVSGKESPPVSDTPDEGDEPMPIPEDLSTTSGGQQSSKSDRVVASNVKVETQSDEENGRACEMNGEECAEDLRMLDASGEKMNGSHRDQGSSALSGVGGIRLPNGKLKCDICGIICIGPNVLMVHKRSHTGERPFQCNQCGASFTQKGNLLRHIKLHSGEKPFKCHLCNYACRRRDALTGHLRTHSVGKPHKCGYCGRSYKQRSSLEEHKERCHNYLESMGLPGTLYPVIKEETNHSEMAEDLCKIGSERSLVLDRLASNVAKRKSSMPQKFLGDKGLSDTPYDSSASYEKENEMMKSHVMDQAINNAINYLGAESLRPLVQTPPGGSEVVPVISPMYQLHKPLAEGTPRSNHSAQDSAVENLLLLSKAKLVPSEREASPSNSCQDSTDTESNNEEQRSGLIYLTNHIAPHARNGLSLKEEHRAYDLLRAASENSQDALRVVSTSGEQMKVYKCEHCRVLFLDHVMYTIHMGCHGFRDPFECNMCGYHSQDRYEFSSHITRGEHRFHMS

Another experiment has as its system HEK293FT dCK*-only. As to the kind of experiment: relative growth in counter assay (no AraC = 100%, AraC + DMSO = 0%); higher = more growth rescue independent of IKZF1. As to conditions: compound concentration: 5 uM; AraC concentration: 0.3 uM; overnight pretreatment + 4 days AraC. A digest of the protocol: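 For this counter assay, relative growth was normalised on each plate to two kinds of reference wells. HEK293FT cells expressing only an engineered kinase construct (300/well, 384-well) were treated with 5 μM compound 2 h after seeding, then after overnight at 37 °C with a nucleoside suicide substrate at 0.3 μM plus medium for 4 days. On day 5, Hoechst 33342-stained nuclei were counted by imaging, taking wells without suicide substrate as 100% and substrate plus vehicle as 0%.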

Another experiment deals with HEK293FT dCK*-IKZF1. The experiment in a line: relative growth recovery (pomalidomide 10 uM = 100%, DMSO = 0%); higher = more growth rescue (IKZF1 fusion degradation). Conditions: compound concentration: 5 uM; AraC concentration: 0.3 uM; overnight pretreatment + 4 days AraC. An outline of the steps: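 On day 5, whole-well imaging was used to count Hoechst 33342-stained nuclei of HEK293FT cells stably carrying a deoxycytidine kinase–IKZF1 fusion. These cells had received 5 μM compound 2 h after seeding, followed after overnight at 37 °C by a nucleoside suicide substrate at 0.3 μM plus medium for 4 days. Growth recovery was normalised on each plate against a reference degrader and vehicle, which defined 100% and 0%, and values are duplicate means from separate days.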

For the compound `O=C(OC)C1=C(C)NC(C)=C([N+]([O-])=O)[C@H]1[C@]2=CC=CC=C2C(F)(F)F`, in experiment [1], the “inhibition of IKZF1 HTRF signal” value is -26.8%. Further, the “relative growth in counter assay” value in the experiment with HEK293FT dCK*-only came out at 0.45%. Further, the relative growth recovery in the experiment on HEK293FT dCK*-IKZF1 is -0.325%.
As for `COc1cc(OC)c(/C=C2/C(=O)Nc3ccccc32)c(OC)c1`, in experiment [1], the “inhibition of IKZF1 HTRF signal” value was -15.9%. For the same compound, the “relative growth in counter assay” value in the experiment with HEK293FT dCK*-only was -33.5%. Further, the relative growth recovery with HEK293FT dCK*-IKZF1 was -11.3%.
Consider `Clc1ccc(COC(Cn2ccnc2)c2ccc(Cl)cc2Cl)cc1` (stereo unspecified), for which the “inhibition of IKZF1 HTRF signal” value in experiment [1] is -29.1%. Besides, the “relative growth in counter assay” value in the experiment with HEK293FT dCK*-only is 1.65%. For the same compound, the relative growth recovery in the experiment with HEK293FT dCK*-IKZF1 is 0.49%.
Regarding `CC[N+](CC)(CC)CC(=O)Nc1c(C)cccc1C`, in experiment [1], the “inhibition of IKZF1 HTRF signal” value is -32.9%. In the experiment with HEK293FT dCK*-only, the “relative growth in counter assay” value was -2.01%. In the experiment on HEK293FT dCK*-IKZF1, the relative growth recovery is -0.165%.
Regarding `CCN(CC)CCNc1ccc(CO)c2sc3ccccc3c(=O)c12` [Hycanthone], the “inhibition of IKZF1 HTRF signal” value in experiment [1] is -30.4%. Moreover, in the experiment on HEK293FT dCK*-only, the “relative growth in counter assay” value was -31.9%. Further, the relative growth recovery in the experiment with HEK293FT dCK*-IKZF1 is -12.3%.
The like results for `CC(C)[C@H]1c2ccc(F)cc2CC[C@@]1(CCN(C)CCCc1nc2ccccc2[nH]1)OC(=O)C1CC1` were, in that order, -25.9%, -31.9% and -9.29%.
Consider `CN(C)CCN1C(=O)c2cccc3cc(N)cc(c23)C1=O` [Amonafide], for which the “inhibition of IKZF1 HTRF signal” value in experiment [1] was determined as 27.6%. Also, the “relative growth in counter assay” value in the experiment on HEK293FT dCK*-only is -32.4%. Besides, the relative growth recovery in the experiment on HEK293FT dCK*-IKZF1 was -11.7%.
On to `CC1CC(OC(=O)C(O)c2ccccc2)CC(C)(C)C1` (stereo unspecified), for which, in experiment [1], the “inhibition of IKZF1 HTRF signal” value is -11.2%. Moreover, the “relative growth in counter assay” value in the experiment on HEK293FT dCK*-only was determined as 0.99%. The relative growth recovery with HEK293FT dCK*-IKZF1 was -2.85%.
As to `CC(=C\c1ccc(Cl)cc1)/C(C)=N/O`, in experiment [1], the “inhibition of IKZF1 HTRF signal” value is -25.6%. In addition, in the experiment on HEK293FT dCK*-only, the “relative growth in counter assay” value was -1.62%. Besides, in the experiment with HEK293FT dCK*-IKZF1, the relative growth recovery was -3.61%.
Consider `C=C1C(=O)O[C@H]2[C@H]1CC/C(C)=C/CC[C@@]1(C)O[C@@H]21` [parthenolide], for which, in experiment [1], the “inhibition of IKZF1 HTRF signal” value was -47.4%. Moreover, in the experiment with HEK293FT dCK*-only, the “relative growth in counter assay” value is -33%. Further, the relative growth recovery in the experiment on HEK293FT dCK*-IKZF1 was -10.5%.
Take `CCCCCCc1ccc(O)cc1O`: the “inhibition of IKZF1 HTRF signal” value in experiment [1] is -30.8%. Moreover, the “relative growth in counter assay” value with HEK293FT dCK*-only was determined as 4.87%. The relative growth recovery with HEK293FT dCK*-IKZF1 came out at 2.99%.
For `O=C(/C=C/c1ccc(O)cc1)c1ccc(O)cc1O` [Isoliquiritigenin], the “inhibition of IKZF1 HTRF signal” value in experiment [1] was -0.21%. Further, the “relative growth in counter assay” value in the experiment on HEK293FT dCK*-only is -7.18%. Further, the relative growth recovery in the experiment with HEK293FT dCK*-IKZF1 was -1.02%.
Regarding `Cc1ccccc1/N=N/c1ccc(NC(=O)c2ccnn2C)c(C)c1`, the “inhibition of IKZF1 HTRF signal” value in experiment [1] was -27%. Moreover, in the experiment with HEK293FT dCK*-only, the “relative growth in counter assay” value was -9.17%. Also, the relative growth recovery in the experiment with HEK293FT dCK*-IKZF1 was -0.005%.
On to `CCCCCCCCCCCCCCCC[N+](C)(C)C`, for which the “inhibition of IKZF1 HTRF signal” value in experiment [1] turned out to be 22.3%. For the same compound, the “relative growth in counter assay” value in the experiment on HEK293FT dCK*-only is -33.4%. Further, the relative growth recovery in the experiment with HEK293FT dCK*-IKZF1 was -11.7%.
The like results for `Cc1cc(N)c2ccccc2[n+]1CCCCCCCCCC[n+]1c(C)cc(N)c2ccccc21` were, in that order, -29.5%, -14.5% and -3.15%.
On the same counts, the results for `C(=C\c1ccccc1)/CN1CCN(C(c2ccccc2)c2ccccc2)CC1` are -25.9%, -3.15% and 1.06%.
The like results for `O=C(c1cc(S(=O)(=O)Nc2ccccc2F)c(F)cc1Cl)N1CCN2CCC[C@@H]2C1` were, in that order, -26%, -1.66% and -3.52%.
Turning to `Nc1ncn([C@H]2C[C@H](O)[C@@H](CO)O2)c(=O)n1` [decitabine], the “inhibition of IKZF1 HTRF signal” value in experiment [1] stood at 27.4%. Also, in the experiment with HEK293FT dCK*-only, the “relative growth in counter assay” value is -31.5%. Further, the relative growth recovery with HEK293FT dCK*-IKZF1 is -10.8%.
For `Clc1ccccc1C(c1ccccc1)(c1ccccc1)n1ccnc1`, the “inhibition of IKZF1 HTRF signal” value in experiment [1] is -36.9%. Moreover, the “relative growth in counter assay” value with HEK293FT dCK*-only was 5.96%. The relative growth recovery in the experiment on HEK293FT dCK*-IKZF1 was determined as 2.19%.
On the same counts, the results for `CCCCC/N=c1/ccn(Cc2ccccc2)c2ccccc12` are -21.7%, -2.74% and -2.79%.
As for `O=C(/C=C/c1ccc(O)c(O)c1)OCCc1ccccc1` [caffeic-acid-phenethyl-ester], the “inhibition of IKZF1 HTRF signal” value in experiment [1] is -31.4%. In addition, the “relative growth in counter assay” value with HEK293FT dCK*-only is -29%. Further, the relative growth recovery with HEK293FT dCK*-IKZF1 is -7.03%.
As for `ClC1=CC=CC(NC2=C3C(N(C(C)C)C=N3)=NC(N[C@H]([C@@H](C)C)CO)=N2)=C1` [purvalanol-a], the “inhibition of IKZF1 HTRF signal” value in experiment [1] was -35.2%. Further, the “relative growth in counter assay” value in the experiment on HEK293FT dCK*-only is 2.99%. For the same compound, the relative growth recovery with HEK293FT dCK*-IKZF1 was -1.66%.
